Compound activity (PubChem)
Sampled rows, rich in hits. Any-hit rate of the full collection: about 11%.
HP1b binding inh = inhibitors of HP1-beta chromodomain binding to methylated histone tails; P83916; AlphaScreen HP1-beta / biotin-H3K9me3 peptide binding; Potency, µM (doses to about 114 µM), for inactives: at the top dose activity change, negative = inhibition, hits mostly inhibitors; hit rate 0.56% among 390,000; AID 540317; also: nearly all actives have a fitted effect of over 70% in size
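Compound inhibition of the preformed complex between 50 nM HP1-beta and 50 nM biotinylated H3K9me3 peptide was read by AlphaScreen. Buffer was PBS pH 7.4 with 0.01% Tween-20. Incubations ran 30 min at room temperature, with 10 ug/mL donor/acceptor beads.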
G9a block = blocks human histone lysine methyltransferase G9a. hit rate 8.8% among 350,000. Q96KQ7. Potency, µM (series often up to 102 µM), inactives show at the top dose activity, negative = inhibition, hits mostly inhibitors. AID 504332. G9a H3K9 monomethylation, AlphaScreen, 2 h; also: % is scaled to controls: 0 for no effect and ±100 for the full control effect; nearly all actives have a fitted effect of over 75% in size
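Step 1: enzyme (final 20 nM) with compound, 15 min RT. Step 2: substrate peptide 500 nM and SAM 20 uM, 2 h RT. Step 3: anti-H3K9me1 antibody and AlphaScreen beads, 10 min, then plate read.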
L3MBTL1 block = inhibitors of human L3MBTL1; Q9Y468; AlphaScreen L3MBTL1–H3K9me1 peptide binding; Potency, µM (highest dose often 57.1 µM), for inactives: at the highest dose activity, negative = inhibition, actives largely listed as inhibitors; hit rate 0.66% among 230,000; AID 485360; also: % is scaled to controls: 0 for no effect and ±100 for the full control effect; nearly all actives have a fitted effect of over 60% in size
Target sequence (Q9Y468 whole entry, looked up): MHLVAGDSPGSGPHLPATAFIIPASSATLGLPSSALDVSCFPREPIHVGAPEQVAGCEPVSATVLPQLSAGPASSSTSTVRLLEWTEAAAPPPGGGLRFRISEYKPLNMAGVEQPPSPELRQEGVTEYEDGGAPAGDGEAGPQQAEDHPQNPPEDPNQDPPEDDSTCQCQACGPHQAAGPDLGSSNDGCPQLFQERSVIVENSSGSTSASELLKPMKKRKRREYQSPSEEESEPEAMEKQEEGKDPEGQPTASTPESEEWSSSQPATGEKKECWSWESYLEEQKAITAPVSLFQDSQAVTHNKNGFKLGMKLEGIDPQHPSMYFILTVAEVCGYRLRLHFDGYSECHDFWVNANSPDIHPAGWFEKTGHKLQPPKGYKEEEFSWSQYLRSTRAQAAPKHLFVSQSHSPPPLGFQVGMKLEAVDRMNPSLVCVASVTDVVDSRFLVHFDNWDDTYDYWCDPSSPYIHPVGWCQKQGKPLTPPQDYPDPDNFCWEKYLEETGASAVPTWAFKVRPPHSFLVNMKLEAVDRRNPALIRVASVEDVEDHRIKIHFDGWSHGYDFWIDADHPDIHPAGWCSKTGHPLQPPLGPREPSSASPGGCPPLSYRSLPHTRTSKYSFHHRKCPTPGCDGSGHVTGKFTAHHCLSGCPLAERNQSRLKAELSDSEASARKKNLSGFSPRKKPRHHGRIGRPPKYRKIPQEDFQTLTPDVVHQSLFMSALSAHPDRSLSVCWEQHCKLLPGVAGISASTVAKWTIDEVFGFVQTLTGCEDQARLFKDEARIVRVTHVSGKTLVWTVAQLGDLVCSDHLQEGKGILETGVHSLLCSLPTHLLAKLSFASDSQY
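L3MBTL1 (50 nM) pre-complexed 30 min with biotinylated H3(1-15)K9me1 peptide (75 nM), then compounds added for 30 min at room temperature; AlphaScreen streptavidin donor/nickel chelate acceptor beads (10 ug/mL final) read after 30 min dark incubation.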
BAZ2B block = blocks human BAZ2B; AID 504333; Potency, µM (highest dose often 114 µM), for inactives: at the top dose activity change, negative = inhibition, actives largely listed as inhibitors; hit rate 4.4% among 360,000; AlphaScreen BAZ2B-H3K14Ac peptide displacement; also: % is scaled to controls: 0 for no effect and ±100 for the full control effect; nearly all actives have a fitted effect of over 60% in size
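Compounds, titrated to a top concentration of 110 uM, were incubated 30 min at room temperature with preformed BAZ2B/acetyl-K14 H3 peptide complex (50 nM each). Proximity signal was measured by AlphaScreen after 20 min with beads.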
JMJD2A Tudor inh = inhibitors of human JMJD2A Tudor domain | O75164 | AlphaScreen JMJD2A-Tudor / H3K4me3 peptide binding | Potency, µM (doses to about 114 µM), inactives show at the highest dose activity change, negative = inhibition, hits mostly inhibitors | hit rate 4.4% among 390,000 | AID 504339; also: % is scaled to controls: 0 for no effect and ±100 for the full control effect; nearly all actives have a fitted effect of over 50% in size
Starred values were filed as active, the others as inactive; ? = inconclusive; · = not tested or not shown; [ ] = dose if it differs, or a comment. Calls follow the shape of the dose curve; as a rule, active = well fitted inhibition curve with a large enough effect; inconclusive = small, poorly fitted or top-dose-only effect; inactive = no such curve, though single readings can be large or run the other way. Potency is read from the fitted curve at half-maximal effect.

SMILES | HP1b binding inh | G9a block | L3MBTL1 block | BAZ2B block | JMJD2A Tudor inh
CCN1c2cc(C)ccc2-n2cccc2C12CCN(C(=O)Nc1cc(OC)c(OC)c(OC)c1)CC2 | -17%[57 µM] | ? | · | -34% | ?
O=C1c2[nH]nc(-c3ccccc3O)c2C(c2cccc(Br)c2)N1Cc1ccncc1 (stereo unspecified) | 39% | 1%[59 µM] | · | -11% | -29%
CC(=O)c1ccc(NC(=O)C2C3C=CC(O3)C2C(=O)O)cc1 (stereo unspecified) | 4% | ? | · | 2% | ?
O=S(=O)(Nc1ccccc1)c1cccc2nsnc12 | ? | ? | -30% | 50µM* | ?
COc1ccc(OCC(=O)NC(=S)Nc2ccc(S(=O)(=O)Nc3cc(OC)nc(OC)n3)cc2)cc1 | 15% | -50%[59 µM] | -4% | -25% | -1%
O=[N+]([O-])c1ccccc1CN1CCN(c2ncccn2)CC1 | ? | ? | 3% | 50µM* | 18µM*
CCCc1ccc(C2=Nn3c(nnc3C(C)C)SC2)cc1 | ? | 8.9µM* | · | -21% | -35%
COC(=O)c1ccccc1NC(=O)CSc1ncccn1 | 33% | -4% | 1% | -4% | -12%
CCCCn1c(N)c(N(CCOC)C(=O)c2ccc(-n3c(C)ccc3C)cc2)c(=O)[nH]c1=O | 64% | 45µM* | 0% | 5% | 1%
Cn1c(/C(C#N)=C/c2ccccc2Br)nc2ccccc21 | 40% | 0.4µM* | · | 10% | -17%
Cn1c(=O)c(=O)n(C)c2cc(N3CCCC3)c(NS(=O)(=O)c3ccc(F)cc3)cc21 | 50% | 40µM* | · | -17%[57.1 µM] | -24%
Cc1cccc(N2CC(c3nc4ccccc4n3CCC3CCCCC3)CC2=O)c1 (stereo unspecified) | 45% | ? | · | 0% | 1%
O=C(Nc1cccc(Cl)c1)C1CCCN(C2=NS(=O)(=O)c3ccccc32)C1 (stereo unspecified) | 13% | ? | 1% | -6% | -18%
COc1cc(C2/C(=C(\O)c3ccc4c(c3)OCCO4)C(=O)C(=O)N2CCN2CCOCC2)cc(OC)c1OC (stereo unspecified) | 12% | · | · | -12% | ?
Cc1c(Cl)cccc1-c1ccc(C(=O)N2CCN(c3ccc([N+](=O)[O-])cc3)CC2)o1 | 16% | ? | -1% | -37% | -24%
Nc1c(C(=O)N2CCCC2)sc2nc(-c3ccccc3)ccc12 | 88% | ? | 39% | 23% | 32%
Cc1ccc(-c2nn(CC(=O)Nc3cccc(C(F)(F)F)c3)c(=O)c3ccccc23)cc1 | 27% | 5%[59 µM] | · | 1% | -6%
CCCSC1=C(C#N)C(c2cccs2)C(C(=O)Nc2ccccc2)=C(C)N1 (stereo unspecified) | 82% | ? | -6% | -2% | -8%
CCn1cc(S(=O)(=O)NCCc2ccc(OC)c(OC)c2)cn1 | 15% | 20% | · | -1% | 8%
COc1ccc(NC(=O)C2CCN(S(=O)(=O)c3cccc(-c4noc(C)n4)c3)CC2)cc1OC | ? | -1%[59 µM] | · | -18% | -26%
N#CCCN1CCN(S(=O)(=O)c2ccc(S(=O)(=O)NC3CCCC3)cc2)CC1 | 36% | 35µM* | -14% | 7% | -6%
C[N+]1(CCCCSc2ccc(O)cc2)CCCCC1 | 3% | ? | 5% | ? | -3%
N=c1n(CC(=O)c2ccc([N+](=O)[O-])cc2)c2ccccc2n1Cc1ccccc1 | 6% | 45µM* | 0% | ? | -19%
CC(=O)N1CCc2c(sc3c2c(=O)n(-c2ccccc2C)c(=O)n3CC(=O)Nc2ccccc2)C1 | 2% | -2%[59 µM] | · | -1% | -22%
CCN(CC)c1ccc(S(=O)(=O)N2CCOCC2)cc1NC(=O)CNCc1cccc(Cl)c1 | ? | · | · | · | 50µM*
SMILES | HP1b binding inh | G9a block | L3MBTL1 block | BAZ2B block | JMJD2A Tudor inh
N/C(=N\NS(=O)(=O)c1ccccc1C(F)(F)F)c1ccccn1 | 57% | · | 18% | -8% | 3%
CC(C)c1nc2ccc(C(=O)NCc3ccc(N(C)C)cc3)cc2o1 | 1%[57 µM] | 16µM* | · | ? | ?
Cc1ccc(CC(=O)Nc2nc3c(s2)CCCC3)cc1 | 10% | 50µM* | · | -33% | -26%
COc1cccc(/C=N/NC(=O)CCn2nnc3ccccc32)c1 | 6% | 2% | 8% | 8% | -31%
O=c1[nH]c(/C=C/c2cccc3ccccc23)nc2ccccc12 | 48% | 32% | 0% | -14% | 0%[57.1 µM]
CCN(CC)CCNS(=O)(=O)c1ccc2[nH]cc(C(=O)O)c(=O)c2c1 | -13% | ? | ? | ? | 56µM*
Cc1ccc(-c2nc3ccccc3s2)cc1NC(=S)NC(=O)/C=C/c1ccco1 | 8% | 50µM* | 0% | ? | -26%
CC1CCN(C(=S)NC(=O)C2CCCCC2)CC1 | 41% | -31%[59 µM] | -2% | -16% | -4%
CCn1c(=O)cc(SCC(=O)NCc2ccccc2OC)c2ccccc21 | 55% | 8%[59 µM] | · | -2%[57.1 µM] | -4%
CC(=O)OC1C2CCC1C([N+]1(C)CCCCC1)CC2 (stereo unspecified) | 71µM* | 32µM* | · | -26% | 25µM*
CCN1CCN(CCCOc2ccc(Cl)cc2Br)CC1 | ? | · | 26% | 20µM* | 22µM*
COc1cc2c(cc1OC)-c1cc(NCc3ccccn3)nc(=O)n1CC2 | 10% | · | ? | 28µM* | -24%[11.4 µM]
Cc1ccc(S(=O)(=O)CCN2CCC(n3cccc3)CC2)cc1 | -12% | · | -22% | 40µM* | -27%
COc1ccc(NS(=O)(=O)c2ccc3[nH]c4c(c3c2)CCCC4)c(OC)c1 | -32% | 10µM* | · | ? | ?
Cc1cc(C)c(S(=O)(=O)NCCc2ccccc2)c(C)c1 | 79% | 0%[12.7 µM] | 34% | 6% | 17%
COC(=O)CCC(=O)NC(=S)Nc1ccc(S(=O)(=O)Nc2cc(OC)nc(OC)n2)cc1 | 29% | 50µM* | 3% | -19% | -6%
COc1ccccc1-n1cnnc1SCC(=O)Nc1ncc(Cl)cc1Cl | -5% | -10%[59 µM] | 8% | -4% | 50µM*
Cc1ccnc(NS(=O)(=O)c2ccc(N3C(=O)c4c(Cl)c(Cl)c(Cl)c(Cl)c4C3=O)cc2)n1 | ? | ? | 8% | ? | 89µM*
O=C1Cc2cc(S(=O)(=O)N3CCN(c4ccc(O)cc4)CC3)ccc2N1 | · | · | · | · | 126µM*
COc1ccc(C(=O)CN2C(=O)c3ccccc3S2(=O)=O)cc1Br | -2% | 50µM* | · | -18% | -29%
CCOC(=O)C1CCN(Cc2coc3c(Cl)cc(Cl)cc3c2=O)CC1 | -7% | 11µM* | 6% | ? | 20µM*
CCc1nnc(NC(=O)CN2CCN(c3nc(-c4ccccc4)cs3)CC2)s1 | -10% | 50µM* | -11% | ? | ?
CC(=O)C1=C(O)C(=O)N(c2ccc(S(N)(=O)=O)cc2)C1c1ccc([N+](=O)[O-])cc1 (stereo unspecified) | 22% | 13%[0.501 µM] | 5% | ? | -7%
CCC(C)(C)n1nnnc1C(c1ccccn1)N1CCOCC1 (stereo unspecified) | 8% | ? | 5% | 9% | -9%
